ELG1 genotox = inducers of genotoxicity in HEK293T ELG1-luciferase cells. HEK293T ELG1-luciferase reporter, luminescence, 16 h. Potency, µM (titrated, usually from 46 µM), most hits filed as activators. actives 1.3% (n = 330,000). AID 504466; also: nearly all actives have a fitted effect of over 60% in size
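Reporter readout depends on ELG1 protein level, which increases with genetic stress. After 16 hr compound exposure at 37 °C, luciferase activity was quantified using ONE-Glo.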
Luc counter = Kinase-Glo luciferase inhibition (counter-screen) | Q27757 | Kinase-Glo luciferase, ATP luminescence, 8 min | Potency, µM (series often up to 38.3 µM), hits mostly inhibitors | actives 0.28% (n = 200,000); also: nearly all actives have a fitted effect of over 60% in size
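Compound is pinned into ATP-containing buffer (10 uM ATP, imidazole pH 7.2, 7 mM MgCl2). Kinase-Glo luciferase reagent is then added. Light output is recorded following an 8-min room-temperature incubation.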
FLuc modulator = firefly luciferase modulation, counter-screen for miR-21 project. Potency, µM (top dose mostly 57.5 µM), most hits filed as inhibitors. actives 6.9% (n = 360,000). AID 588342. purified FLuc, Km substrates, luminescence inhibition; also: nearly all actives have a fitted effect of over 55% in size
Target sequence (P08659 whole entry, looked up): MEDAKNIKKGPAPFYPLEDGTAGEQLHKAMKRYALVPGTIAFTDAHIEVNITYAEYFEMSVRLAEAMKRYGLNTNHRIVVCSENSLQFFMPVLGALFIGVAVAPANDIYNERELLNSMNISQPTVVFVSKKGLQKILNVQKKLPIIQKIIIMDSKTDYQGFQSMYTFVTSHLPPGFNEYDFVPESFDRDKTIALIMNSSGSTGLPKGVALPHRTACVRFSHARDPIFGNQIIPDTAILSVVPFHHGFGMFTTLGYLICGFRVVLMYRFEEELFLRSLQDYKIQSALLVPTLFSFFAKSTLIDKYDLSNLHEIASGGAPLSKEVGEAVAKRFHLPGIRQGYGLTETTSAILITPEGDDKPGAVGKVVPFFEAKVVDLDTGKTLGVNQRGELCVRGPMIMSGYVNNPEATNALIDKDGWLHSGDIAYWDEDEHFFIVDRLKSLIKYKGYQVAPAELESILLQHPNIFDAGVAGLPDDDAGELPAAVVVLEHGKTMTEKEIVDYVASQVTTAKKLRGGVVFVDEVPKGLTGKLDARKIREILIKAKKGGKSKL
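Purified P. pyralis luciferase (10nM final) with 10uM D-luciferin and 10uM ATP (Km levels) in 50mM Tris acetate pH 7.5, 10mM Mg acetate, 0.01% Tween-20, 0.05% BSA; qHTS 6-point titration, ~60 µM downward; luminescence read.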
Rab9 promoter act = activates the Rab9 promoter; Huh7 Rab9 promoter-luciferase reporter, luminescence, 24 h; Potency, µM (series often up to 9.22 µM), most hits filed as activators; actives 2.8% (n = 320,000); AID 485297; also: nearly all actives have a fitted effect of over 60% in size
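Luminescence from Amplite-detected luciferase (10 minutes, ambient) reports Rab9 promoter activation. Before that, stable Rab9-luciferase Huh7 cells (1500/well, reduced-serum OP-MEM I plus 10% FBS) were exposed to compound for 24 hours at 37C.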
NPC1 prom act = NPC1 promoter activation; AID 485313; Huh7 NPC1 promoter luciferase reporter, 24 h; actives 2.4% (n = 320,000); Potency, µM (series often up to 9.22 µM), most hits filed as activators; also: nearly all actives have a fitted effect of over 60% in size
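Luminescence from an NPC1 promoter-driven luciferase reporter in stably transfected Huh7 cells was measured after 24 h compound treatment at 37 °C, followed by 10 min ambient incubation with luciferase detection reagent.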
SMN2 splice enh = SMN2 splice variant enhancement; HEK293 SMN2-luciferase splicing reporter, luminescence, 30-36 h; Potency, µM (doses to about 46.1 µM), most hits filed as activators; actives 2.8% (n = 210,000); AID 1458; also: nearly all actives have a fitted effect of over 55% in size
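HEK293 cells carry an SMN2 […]–luciferase reporter in which exon 7 inclusion puts luciferase in frame. Cells were plated 10-12 h before compound addition, then incubated 30-36 h at 37C. ONE-Glo luminescence was read; sodium butyrate at 4.5 mM final served as control.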
A number is an active result; n = inactive; u = inconclusive; x = not tested or not shown; [ ] = remark or other dose. Most compounds without a hit are left out; they make up all but 7.5% or so of the library. Calls follow the shape of the dose curve; as a rule, active = well fitted curve in the direction sought with a large enough effect; inconclusive = small, poorly fitted or top-dose-only effect, or another doubt; inactive = no such curve, though single readings can be large; an effect the other way counts as inactive or inconclusive.

SMILES	ELG1 genotox	Luc counter	FLuc modulator	Rab9 promoter act	NPC1 prom act	SMN2 splice enh
Cc1nnc(NC(=O)CSc2ccc(-c3ccc(Cl)cc3)nn2)s1	u	n	u	n	n	n
O=C1Nc2ccccc2Nc2ncccc21	n	n	n	n	n	u
CCOC(=O)c1sc(NC(=O)c2ccco2)nc1-c1ccccc1	n	n	n	n	n	n
O=C(Nc1ccc2ccccc2c1)c1cccc(F)c1	u	x	2.1µM	0.71µM	1.3µM	x
O=C(Nc1cccnc1)c1cnn2c1NC(=C1CC1)C=C2C(F)F	x	x	n	x	x	x
Cc1cc(SCC(=O)c2ccccc2)n2ncc(-c3ccccc3)c2n1	n	x	9.5µM	3.5µM	5µM	x
Cc1ccc(NC(=O)N2CCN(C)c3ncccc32)cc1C	x	x	n	x	x	n
CC(O)CNc1ncnc2cc(-c3ccc(F)cc3)sc12 (stereo not drawn)	u	x	11µM	u	u	x
O=C(Nc1ccncc1)c1ccc2ccccc2c1	n	n	17µM	3.5µM	u	x
COc1ccc(C(=O)Nc2nnc(-c3cccs3)s2)cc1	0.52µM	n	1.2µM	0.79µM	1µM	7.1µM
O=C(NCCc1ccccc1)c1ccccc1F	u	n	u	0.28µM	0.63µM	x
COc1ccc(OCc2nnc(SCC(=O)Nc3nnc(C4CC4)s3)n2C)cc1	n	x	n	n	n	x
O=C(c1cc(-c2ccc(Cl)c(Cl)c2)on1)N1CCOCC1	u	x	3µM	2.8µM	1.4µM	x
CC(=O)Nc1cccc(Oc2ccc([N+](=O)[O-])cc2Cl)c1	n	n	24µM	n	n	n
O=C(N/N=C/c1c[nH]c2ccccc12)c1ccc(O)c(O)c1	n	x	2.4µM	n	n	x
CCc1ccc(OCC2c3cc(OC)c(OC)cc3CCN2C(=O)COc2ccccc2)cc1 (stereo not drawn)	x	x	n	x	x	x
COc1cc(OC)c(C2CC(=O)N3CN(c4ccc(C)cc4)CSC3=C2C#N)cc1OC (stereo not drawn)	n	n	15µM	n	u	n
COc1cccc(-c2nc(-c3ccc4c(c3)NC(=O)CO4)cs2)c1	n	n	u	u	u	u
Nc1cc(Cl)ccc1Oc1ccc2ccccc2c1	u	n	u	n	n	n
CC(=O)Nc1cccc(C)c1	n	x	n	n	n	n
O=C(O)/C=C/c1cccc(NC(=O)c2ccccc2)c1	n	x	u	n	n	x
COc1cc(/C=N/NC(=S)Nc2cccc(S(=O)(=O)N(C)C)c2)ccc1O	n	n	2.7µM	n	n	n
CCn1nccc1C(=O)Nc1ccc(Cl)cn1	u	u	u	n	n	n
CCC1CCCCN1C(=O)CSc1nc2c([nH]c3ccccc32)c(=O)n1-c1ccc(OC)cc1 (stereo not drawn)	x	x	n	x	x	x
COc1cccc(C(=O)Nc2cccc(-c3nnc(-c4ccco4)o3)c2)c1	n	n	19µM	n	n	n
SMILES	ELG1 genotox	Luc counter	FLuc modulator	Rab9 promoter act	NPC1 prom act	SMN2 splice enh
Cc1ccc(-c2cc3ncc(C(=O)c4cc([N+](=O)[O-])ccc4O)cn3n2)cc1	x	x	9.53µM	x	x	n
CCCC(C)NC(=O)Cc1ccc(S(=O)(=O)N2CCOCC2)s1 (stereo not drawn)	n	x	n	n	n	x
OC[C@@H]1O[C@H](n2cnc3c(/C=C(\O)c4ccccc4)ncnc32)[C@H](O)[C@@H]1O	x	n[7.66 µM]	x	x	x	n[9.22 µM]
O=C(O)c1cccc([N+](=O)[O-])c1	x	x	x	x	x	n
Cc1cc(C(=O)COC(=O)c2cc(O)c3ccccc3c2O)c(C)n1CC1CCCO1 (stereo not drawn)	n	n	19µM	n	n	n
COc1cc(CC(=O)OCC(=O)N2C(C)CCCC2C)cc(OC)c1OC (stereo not drawn)	n	x	n	n	n	x
OC1c2ccccc2-c2nc3ccccc3cc21 (stereo not drawn)	x	u	x	x	x	14µM
CCOc1ccc(-c2nc[nH]c2[N+](=O)[O-])cc1	n	n	n	n	n	n
Cc1ccc(C)c(N2CCN(C(=O)c3cc(C)nc4c3c(C)nn4-c3ccccc3)CC2)c1	x	x	n	x	x	x
Cc1cc(C)c2c(=O)n(CC(=O)NCCCN3CCOCC3)sc2n1	n	7.9µM	u	n	n	n
CCSc1nsc(NC(=O)Nc2ccc(F)cc2F)n1	n	x	5.36µM	u	u	x
NC(=O)c1cn(-c2ccccc2)nc1-c1cccnc1	n	n	n	n	n	n
Cc1cccc(NC(=O)Nc2ccc3c(c2)N(C)C(=O)CS3)n1	u	n	u	n	n	n
Cc1ccc(-c2cc(-c3ccccc3[N+](=O)[O-])[nH]n2)c(O)c1	u	n	u	3.5µM	u	18µM
Cc1cccc(NC(=O)CCN2CCC(C)CC2)c1	n	x	n	n	n	x
O=[N+]([O-])c1ccc(COc2ccccc2/C=N/O)cc1	n	n	u	u	u	16µM
COCc1cc(=O)n2c(-c3ccc(C)cc3)n[nH]c2n1	n	n	9.5µM	n	n	u
O=C(Cc1c(F)cccc1Cl)Nc1ccncc1	n	n	n	n	n	n
C(=N\Nc1nc(Nc2ccccc2)nc(N2CCCCC2)n1)/c1ccco1	n	n	6µM	n	n	x
O=[N+]([O-])c1ccccc1/C=N/Nc1nccnc1Cl	u	u	26.9µM	3.55µM	u	n
O=C(c1ccc(F)cc1)C1CCN(S(=O)(=O)c2ccccc2)CC1	n	n	n	n	n	x
O=C(NNc1ccc([N+](=O)[O-])cc1)Nc1ccccc1	n	x	21µM	n	n	x
N/C(=N\OC(=O)c1cccc([N+](=O)[O-])c1)c1cccnc1	n	n	u	n	n	n
COc1cc(/C=N/NS(=O)(=O)c2ccc3ccccc3c2)ccc1OCc1ccc(C(=O)O)cc1	u	x	0.34µM	2µM	0.63µM	x
CCOc1ccc(-c2nc(C#N)c(NCc3ccc4c(c3)OCO4)o2)cc1	n	n	n	n	n	u
SMILES	ELG1 genotox	Luc counter	FLuc modulator	Rab9 promoter act	NPC1 prom act	SMN2 splice enh
Cc1ccc(CNC(=O)Cc2noc3ccccc23)cc1	u	n	6.7µM	1.8µM	0.89µM	x
CC(/C=N/NC(=O)c1ccncc1)=C\c1ccc(C(C)C)cc1	n	x	u	2.8µM	n	x
Clc1ccc(C2=Nc3cc(Cl)ccc3OC2)cc1	u	n	7.6µM	u	u	u
Cc1cc(C(=O)Nc2cc(C(C)(C)C)on2)c(C)o1	u	x	9.53µM	2.82µM	u	x
Cc1ccc(OCc2nc(-c3ccccc3)no2)c(C)c1	3.16µM	n	3.01µM	2.24µM	2.24µM	10µM
CCOc1ccccc1N1CC(C(=O)N(CC)CC(=O)Nc2ccc3c(c2)OCCO3)CC1=O (stereo not drawn)	n	x	n	n	n	x

Bioassay records deposited in PubChem BioAssay by National Center for Advancing Translational Sciences (NCATS).
